From PubChem BioAssay AID1159580 (chemical genetic matrix, 2015)
The campaign covered roughly 5,500 compounds. About 2,000 (36%) were called active. Another 18% or so got no clear call; they are omitted. No stated cut-off is given here; in the data, active means normalized growth mostly below about 0.91 (no sharp cut-off); inconclusive means no clear call, values can overlap the other calls; inactive means mostly above about 0.92. This is one part of the list.

Experiment: chemical genetic growth profiling, strain panel (AID 1159580);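 further: tested at 20 µM; growth read once vehicle control cultures reached saturation at 30 °C; 1 = growth at the plate median or of vehicle wells; lower values mean less growth of the strain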
Conditions: S. cerevisiae deletion strains, growth OD

Measured: normalized growth

CC(=O)N[C@@H](CC(=O)O)C(=O)O
inactive: locus YAL013W, strain DEP1, active compounds read low 1.01 | locus YAL021C, strain ccr4, active compounds read low 0.998 | locus YAL026C, strain drs2, active compounds read low 1.01 | locus YAL030W, strain snc1, active compounds read low 0.997 | locus YBL061C, strain skt5, active compounds read low 1.01 | locus YBR009C, strain hhf1, active compounds read low 1.01 | locus YBR021W, strain FUR4, active compounds read low 1.02 | locus YBR023C, strain chs3, active compounds read low 1 | locus YBR171W, strain sec66, active compounds read low 1 | locus YBR229C, strain ROT2, active compounds read low 1.01 | locus YBR231C, strain swc5, active compounds read low 0.982 | locus YBR279W, strain paf1, active compounds read low 1 | locus YCL011C, strain gbp2, active compounds read low 1.01 | locus YCL016C, strain dcc1, active compounds read low 1 | locus YCL029C, strain bik1, active compounds read low 1.03 | locus YCL069W, strain vba3, active compounds read low 1.01 | locus YCR088W, strain abp1, active compounds read low 1 | locus YDL005C, strain med2, active compounds read low 0.997 | locus YDL035C, strain GPR1, active compounds read low 1 | locus YDL040C, strain nat1, active compounds read low 1.01 | locus YDL074C, strain BRE1, active compounds read low 1.01 | locus YDL101C, strain DUN1, active compounds read low 1.01 | locus YDL134C, strain PPH21, active compounds read low 1.01 | locus YDL185W, strain tfp1, active compounds read low 1.02 | locus YDL192W, strain arf1, active compounds read low 1.02 | locus YDR001C, strain nth1, active compounds read low 1.01 | locus YDR069C, strain doa4, active compounds read low 1.03 | locus YDR101C, strain arx1, active compounds read low 1.02 | locus YDR137W, strain rgp1, active compounds read low 0.997 | locus YDR150W, strain NUM1, active compounds read low 1.01 | locus YDR159W, strain sac3, active compounds read low 0.969 | locus YDR162C, strain NBP2, active compounds read low 1.01 | locus YDR195W, strain ref2 0.972 | locus YDR297W, strain sur2, active compounds read low 1.02 | locus YDR318W, strain mcm21, active compounds read low 1.01 | locus YDR334W, strain swr1, active compounds read low 1.01 | locus YDR335W, strain msn5, active compounds read low 1.01 | locus YDR388W, active compounds read low 1.01 | locus YDR392W, strain spt3, active compounds read low 0.932 | locus YDR502C, strain sam2, active compounds read low 1.02 | locus YEL003W, strain gim4, active compounds read low 1.01 | locus YEL037C, strain rad23, active compounds read low 1.01 | locus YEL061C, strain CIN8 (second series), active compounds read low 1.01 | locus YEL061C, strain CIN8, active compounds read low 1.01 | locus YER015W, strain faa2, active compounds read low 1.01 | locus YER016W, strain bim1, active compounds read low 1 | locus YER110C, active compounds read low 1.02 | locus YER111C, strain swi4, active compounds read low 1.01 | locus YER155C, strain BEM2 (second series), active compounds read low 0.999 | locus YER155C, strain BEM2, active compounds read low 1.01 | locus YER167W, strain BCK2, active compounds read low 1.01 | locus YFR010W, strain ubp6, active compounds read low 1 | locus YGL078C, strain dbp3, active compounds read low 1.01 | locus YGL086W, strain mad1, active compounds read low 1.01 | locus YGL167C, strain pmr1, active compounds read low 1 | locus YGL173C, strain kem1, active compounds read low 1.02 | locus YGL227W, strain vid30, active compounds read low 1.01 | locus YGL240W, strain doc1, active compounds read low 0.984 | locus YGL248W, strain PDE1, active compounds read low 1 | locus YGL253W, strain hxk2, active compounds read low 1.01 | locus YGR078C, strain PAC10, active compounds read low 1.01 | locus YGR135W, strain pre9, active compounds read low 1.01 | locus YGR229C, strain SMI1, active compounds read low 1.01 | locus YGR252W, strain gcn5, active compounds read low 0.959 | locus YHR013C, strain ard1, active compounds read low 1.01 | locus YHR027C, strain rpn1, active compounds read low 0.993 | locus YHR030C, strain SLT2, active compounds read low 1.01 | locus YHR079C, strain IRE1 (second series), active compounds read low 1.01 | locus YHR094C, strain hxt1, active compounds read low 1.01 | locus YHR129C, strain ARP1, active compounds read low 0.997 | locus YHR142W, strain chs7, active compounds read low 1.01 | locus YHR200W, strain rpn10, active compounds read low 1.02 | locus YIL066C, strain RNR3, active compounds read low 1.02 | locus YIL073C, strain SPO22, active compounds read low 1.02 | locus YIL125W, strain kgd1, active compounds read low 1.01 | locus YIR030C, strain dcg1, active compounds read low 1.03 | locus YJL092W, strain hpr5, active compounds read low 1.01 | locus YJL095W, strain BCK1 (second series), active compounds read low 0.999 | locus YJL095W, strain BCK1, active compounds read low 1.02 | locus YJL115W, strain asf1, active compounds read low 1 | locus YJL129C, strain trk1, active compounds read low 1 | locus YJL134W, strain LCB3, active compounds read low 1.01 | locus YJL154C, strain vps35, active compounds read low 1.01 | locus YJL164C, strain tpk1, active compounds read low 1 | locus YJL166W, strain qcr8, active compounds read low 1.01 | locus YJL168C, strain set2, active compounds read low 1.01 | locus YJL187C, strain SWE1 (second series), active compounds read low 1.01 | locus YJL187C, strain SWE1, active compounds read low 1.03
